AC50 and outcome data for nine compounds are collected here from PubChem BioAssay (EPA / NIEHS).

Assay [1] is described as follows: BSK_3C_Proliferation: Cell Proliferation Assessment in the BioMAP Diversity Plus: 3C Assay (AID 2283006).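 For AC50: potency may reflect either rise or fall in cell number versus DMSO.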 Conditions: primary human endothelial cells (HUVEC). In a few lines: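 Proliferation of human vascular endothelial primary cells after 48 h dosing, quantified as SRB-stained protein at 560 nm relative to DMSO.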
The target in assay [2] is Peroxisome proliferator-activated receptor gamma (Homo sapiens) (UniProt P37231). The assay is described as follows: ATG_PPARg_TRANS: Attagene TRANS-FACTORIAL HepG2 Assay for human Peroxisome Proliferator-activated Receptor-gamma (PPARg) (AID 2283007; active = hit-call score of the fitted dose curve at least 0.9, where 1 is the maximum). The method in brief:
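HepG2 cells transiently transfected with multiplexed GAL4-UAS reporter units and exogenous chimeric NR-Gal4 proteins; reporter mRNA quantified after 24 h compound exposure by RT-PCR, fluorescent labelling, HpaI digestion and capillary electrophoresis; gain-of-signal fitted versus DMSO baseline.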

Assay [3] addresses Nuclear receptor subfamily 1 group I member 2 (Homo sapiens) (UniProt O75469). The assay is described as follows: ATG_PXR_TRANS: Attagene TRANS-FACTORIAL HepG2 Assay for human Pregnane X Receptor (PXR) (AID 2283008; active = hit-call score of the fitted dose curve at least 0.9, where 1 is the maximum). The method in brief: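 Read-out is fluorescence of labelled reporter cDNA fragments separated by capillary electrophoresis after RT-PCR and HpaI digestion. Source: HepG2 cells carrying PXR-GAL4/UAS reporter constructs, treated 24 h; activity fitted upward relative to DMSO.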

Assay [4] addresses human Retinoic Acid Receptor gamma (RARg), RARG (gene 5916) (UniProt P13631). The assay is described as follows: ATG_RARg_TRANS: Attagene TRANS-FACTORIAL HepG2 Assay for human Retinoic Acid Receptor gamma (RARg) (AID 2283009; active = hit-call score of the fitted dose curve at least 0.9, where 1 is the maximum). In a few lines:
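HepG2, RARg-GAL4 TRANS system, 24 h exposure; reporter mRNA by RT-PCR + CE fluorescence; increase over DMSO.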

The target of assay [5] is human RAR-related Orphan Receptor beta (RORb), RORB (gene 6096) (UniProt Q92753). Briefly: ATG_RORb_TRANS: Attagene TRANS-FACTORIAL HepG2 Assay for human RAR-related Orphan Receptor beta (RORb) (AID 2283010; active = hit-call score of the fitted dose curve at least 0.9, where 1 is the maximum). In a few lines:
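In this TRANS-format test, human HepG2 cells express chimeric NR-Gal4 fusion proteins driving GAL4-UAS reporters. After 24 h dosing, reporter transcripts are measured by fluorescent RT-PCR/capillary electrophoresis, with DMSO as negative control.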

Assay [6] has as its target human Retinoid X Receptor beta (RXRb), RXRB (gene 6257) (UniProt P28702). Briefly: ATG_RXRb_TRANS: Attagene TRANS-FACTORIAL HepG2 Assay for human Retinoid X Receptor beta (RXRb) (AID 2283013; active = hit-call score of the fitted dose curve at least 0.9, where 1 is the maximum). The method in brief:
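Multiplexed TRANS reporter assay in HepG2; 24 h dosing; reporter mRNA by RT-PCR/CE fluorescence; gain-of-signal relative to DMSO.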

Assay [7] deals with human Thyroid Receptor alpha (THRa1), THRA (gene 7067) (UniProt P10827). The assay is described as follows: ATG_THRa1_TRANS: Attagene TRANS-FACTORIAL HepG2 Assay for human Thyroid Receptor alpha (THRa1) (AID 2283014; active = hit-call score of the fitted dose curve at least 0.9, where 1 is the maximum). The method in brief: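 Reporter transcript induction, read by capillary electrophoresis of 6-FAM-labelled RT-PCR products, reflects activity of a transfected THRa1-Gal4 fusion in HepG2 liver cells. Cells were dosed for 24 h; activity was fitted in the positive direction against DMSO.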
Sequence of human Thyroid Receptor alpha (THRa1), THRA (gene 7067) (P10827 whole entry, looked up, the tested form may be a part): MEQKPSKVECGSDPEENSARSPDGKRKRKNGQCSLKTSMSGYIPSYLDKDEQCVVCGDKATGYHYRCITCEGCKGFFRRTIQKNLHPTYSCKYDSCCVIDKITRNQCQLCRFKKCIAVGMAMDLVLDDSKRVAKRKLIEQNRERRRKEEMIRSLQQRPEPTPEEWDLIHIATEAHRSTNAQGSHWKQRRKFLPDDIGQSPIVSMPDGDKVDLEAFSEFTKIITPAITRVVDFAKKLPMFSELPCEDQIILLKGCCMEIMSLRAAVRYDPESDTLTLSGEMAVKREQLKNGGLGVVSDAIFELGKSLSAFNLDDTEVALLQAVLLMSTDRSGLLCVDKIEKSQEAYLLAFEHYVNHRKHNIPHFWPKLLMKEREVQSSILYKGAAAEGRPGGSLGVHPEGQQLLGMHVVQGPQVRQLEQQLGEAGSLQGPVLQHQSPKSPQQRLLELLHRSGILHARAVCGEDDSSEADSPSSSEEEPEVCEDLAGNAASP

Read-out in assay [8]: E-selectin (Homo sapiens) (UniProt P16581)
The assay is described as follows: BSK_3C_Eselectin: BioMAP Diversity Plus: 3C Assay for Eselectin Biomarker Activity (AID 2283015).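 For outcome: cell surface E-selectin protein quantified by ELISA 24 h after dosing.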 The settings on record: primary human endothelial cells (HUVEC); actives raise or lower the signal. The method in brief: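 ELISA read-out of E-selectin on endothelial monolayers after 24 h chemical treatment. Human umbilical vein primary cells served as the system, with DMSO defining baseline activity for bidirectional fitting.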

Read-out in assay [9]: Interleukin-1 alpha (IL1a), IL1A (gene 3552)
The assay is described as follows: BSK_BE3C_IL1a: BioMAP Diversity Plus: BE3C Assay for Interleukin-1 alpha (IL1a) Biomarker Activity (AID 2283016). The settings on record: primary human bronchial epithelial cells; actives raise or lower the signal. In a few lines: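 Cultures of primary human bronchial epithelial cells receive test chemical. After 24 h, IL-1a is quantified by ELISA, while parallel wells are fixed in TCA and SRB-stained for total protein. Changes in either direction are fitted relative to DMSO.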

Read-out in assay [10]: Monocyte Chemoattractant Protein-1 (MCP1), CCL2 (gene 6347)
The assay is described as follows: BSK_3C_MCP1: BioMAP Diversity Plus: 3C Assay for Monocyte Chemoattractant Protein-1 (MCP1) Biomarker Activity (AID 2283017). The settings on record: primary human endothelial cells (HUVEC); actives raise or lower the signal. In a few lines:
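ELISA read-out of MCP-1 from human umbilical vein endothelial cell cultures harvested 24 h post-dosing. Gain or loss of signal was fitted relative to DMSO.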

Read-out in assay [11]: Monocyte Chemoattractant Protein-1 (MCP1), CCL2 (gene 6347)
Briefly: BSK_4H_MCP1: BioMAP Diversity Plus: 4H Assay for Monocyte Chemoattractant Protein-1 (MCP1) Biomarker Activity (AID 2283018). Conditions: primary human endothelial cells (HUVEC); actives raise or lower the signal. The method in brief: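 Readout: MCP-1 ELISA on compound-treated HUVEC, sampled 24 h post-dosing. Baseline and negative control DMSO; bidirectional fit. Overt toxicity checked alongside by sulforhodamine B protein staining at time of biomarker measurement.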

Read-out in assay [12]: Human Leukocyte Antigen - DR isotype (HLADR), HLA-DRA (gene 3122)
The assay is described as follows: BSK_3C_HLADR: BioMAP Diversity Plus: 3C Assay for Human Leukocyte Antigen - DR isotype (HLADR) Biomarker Activity (AID 2283019). Conditions: primary human endothelial cells (HUVEC); actives raise or lower the signal. The method in brief: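 ELISA readout of surface HLA-DR on human umbilical vein endothelium, taken 24 h after chemical treatment. Gain- and loss-of-signal were both fitted relative to DMSO.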

Read-out in assay [13]: Monokine induced gamma interferon (MIG), CXCL9 (gene 4283)
The assay is described as follows: BSK_3C_MIG: BioMAP Diversity Plus: 3C Assay for Monokine induced gamma interferon (MIG) Biomarker Activity (AID 2283021).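 For AC50: MIG protein level measured by immunoassay in the treated endothelial cultures.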 Conditions: primary human endothelial cells (HUVEC); actives raise or lower the signal. The method in brief:
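After 24 h of treatment, human umbilical vein endothelial cultures (3C system) had their MIG biomarker level determined by ELISA, with DMSO serving as negative control.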

In assay [14] the target is human Vitamin D Receptor (VDR), VDR (gene 7421) (UniProt P11473). Briefly: ATG_VDR_TRANS: Attagene TRANS-FACTORIAL HepG2 Assay for human Vitamin D Receptor (VDR) (AID 2283022; active = hit-call score of the fitted dose curve at least 0.9, where 1 is the maximum). The method in brief:
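Steps: transfect HepG2 with GAL4-UAS-driven reporter constructs; dose compounds 24 h; isolate RNA, reverse-transcribe, PCR-amplify with 6-FAM-labelled primer extension and HpaI digestion; quantify fragments by capillary electrophoresis relative to DMSO.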

Assay [15] can be described thus: BSK_3C_SRB: Viability Assessment in the BioMAP Diversity Plus: 3C Assay (AID 2283023).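 Note: fitted both ways against DMSO so a hit may be signal rise or drop.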 The settings on record: primary human endothelial cells (HUVEC). The method in brief:
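Absorbance at 560 nm of sulforhodamine B-stained (0.1%) total protein served as a cytotoxicity readout in human umbilical vein endothelial cells, 24 h after chemical treatment. Signal was fitted bidirectionally relative to DMSO.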

The target of assay [16] is Retinoic acid receptor RXR-alpha (Homo sapiens) (UniProt P19793). Briefly: ATG_RXRa_TRANS: Attagene TRANS-FACTORIAL HepG2 Assay for human Retinoid X Receptor alpha (RXRa) (AID 2283012; active = hit-call score of the fitted dose curve at least 0.9, where 1 is the maximum). In a few lines:
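Cells (HepG2) carried transiently transfected GAL4-responsive reporter units. Following a 24 h chemical incubation, reporter mRNA induction was read via RT-PCR fragment analysis; DMSO served as negative control and baseline.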

Read-out in assay [17]: Interleukin-8 (IL8), CXCL8 (gene 3576)
Briefly: BSK_3C_IL8: BioMAP Diversity Plus: 3C Assay for Interleukin-8 (IL8) Biomarker Activity (AID 2283020). The settings on record: primary human endothelial cells (HUVEC); actives raise or lower the signal. The method in brief: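 Human vascular endothelial cells (umbilical vein) in the 3C system; IL-8 level detected by ELISA at 24 h post-dose, with DMSO as baseline.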

Assay [18] concerns the target Retinoic acid receptor alpha (Homo sapiens) (UniProt P10276). Briefly: ATG_RARa_TRANS: Attagene TRANS-FACTORIAL HepG2 Assay for human Retinoic Acid Receptor alpha (RARa) (AID 2283005; active = hit-call score of the fitted dose curve at least 0.9, where 1 is the maximum). In a few lines:
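Reporter transcripts, measured by RT-PCR with fluorescent labeling and capillary electrophoresis after 24 h dosing, reflect activity of an exogenous human RARa–GAL4 fusion in transiently transfected HepG2. Fitted for increase relative to DMSO.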

Assay [19] addresses human RAR-related Orphan Receptor gamma (RORg), RORC (gene 6097) (UniProt P51449). Briefly: ATG_RORg_TRANS: Attagene TRANS-FACTORIAL HepG2 Assay for human RAR-related Orphan Receptor gamma (RORg) (AID 2283011; active = hit-call score of the fitted dose curve at least 0.9, where 1 is the maximum). In a few lines: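 First, HepG2 liver cells were transfected with GAL4-UAS-driven reporter constructs and the RORg-Gal4 fusion. Next, they were treated with chemical for 24 h. Finally, reporter mRNA was quantified by RT-PCR and capillary electrophoresis, with upward activity fitted against DMSO.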

Broadly, the AC50 is the concentration at which the activity in the assay is half-maximal.

Molecules are shown by their SMILES. Inconclusive results are not listed. More than one record can exist for a structure, and the calls need not agree. Active and inactive are the calls of the source. Rule for the calls, unless noted: active = hit-call score of the fitted dose curve at least 0.9, where 1 is the maximum; inactive = score below 0.9.

Sequence of Retinoic acid receptor RXR-alpha (Homo sapiens) (P19793 whole entry, looked up, the tested form may be a part): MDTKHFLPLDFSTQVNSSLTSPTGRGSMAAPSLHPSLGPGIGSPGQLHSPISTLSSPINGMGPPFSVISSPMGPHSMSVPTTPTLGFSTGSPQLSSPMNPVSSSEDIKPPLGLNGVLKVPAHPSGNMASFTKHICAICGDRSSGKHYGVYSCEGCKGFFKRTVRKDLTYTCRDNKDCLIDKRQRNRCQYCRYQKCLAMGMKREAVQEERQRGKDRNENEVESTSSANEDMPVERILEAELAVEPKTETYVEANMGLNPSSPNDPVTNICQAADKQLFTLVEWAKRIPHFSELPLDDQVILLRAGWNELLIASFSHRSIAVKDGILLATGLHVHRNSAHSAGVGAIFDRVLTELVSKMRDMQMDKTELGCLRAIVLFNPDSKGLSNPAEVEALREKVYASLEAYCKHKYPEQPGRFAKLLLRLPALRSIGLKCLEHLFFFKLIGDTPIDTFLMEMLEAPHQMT
Sequence of human RAR-related Orphan Receptor beta (RORb), RORB (gene 6096) (Q92753 whole entry, looked up, the tested form may be a part): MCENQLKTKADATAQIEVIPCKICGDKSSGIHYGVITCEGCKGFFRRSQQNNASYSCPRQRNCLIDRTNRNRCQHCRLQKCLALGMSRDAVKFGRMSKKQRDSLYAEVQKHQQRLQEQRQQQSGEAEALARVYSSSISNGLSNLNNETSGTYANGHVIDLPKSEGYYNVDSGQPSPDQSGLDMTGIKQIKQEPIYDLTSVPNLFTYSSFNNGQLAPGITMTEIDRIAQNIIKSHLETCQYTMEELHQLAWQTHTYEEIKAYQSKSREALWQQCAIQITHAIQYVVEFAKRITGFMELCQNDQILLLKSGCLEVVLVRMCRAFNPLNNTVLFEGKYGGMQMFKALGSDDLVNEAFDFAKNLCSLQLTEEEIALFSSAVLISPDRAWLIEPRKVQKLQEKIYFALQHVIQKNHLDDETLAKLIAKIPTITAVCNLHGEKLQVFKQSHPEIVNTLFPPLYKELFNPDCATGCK
Sequence of E-selectin (Homo sapiens) (P16581 whole entry, looked up): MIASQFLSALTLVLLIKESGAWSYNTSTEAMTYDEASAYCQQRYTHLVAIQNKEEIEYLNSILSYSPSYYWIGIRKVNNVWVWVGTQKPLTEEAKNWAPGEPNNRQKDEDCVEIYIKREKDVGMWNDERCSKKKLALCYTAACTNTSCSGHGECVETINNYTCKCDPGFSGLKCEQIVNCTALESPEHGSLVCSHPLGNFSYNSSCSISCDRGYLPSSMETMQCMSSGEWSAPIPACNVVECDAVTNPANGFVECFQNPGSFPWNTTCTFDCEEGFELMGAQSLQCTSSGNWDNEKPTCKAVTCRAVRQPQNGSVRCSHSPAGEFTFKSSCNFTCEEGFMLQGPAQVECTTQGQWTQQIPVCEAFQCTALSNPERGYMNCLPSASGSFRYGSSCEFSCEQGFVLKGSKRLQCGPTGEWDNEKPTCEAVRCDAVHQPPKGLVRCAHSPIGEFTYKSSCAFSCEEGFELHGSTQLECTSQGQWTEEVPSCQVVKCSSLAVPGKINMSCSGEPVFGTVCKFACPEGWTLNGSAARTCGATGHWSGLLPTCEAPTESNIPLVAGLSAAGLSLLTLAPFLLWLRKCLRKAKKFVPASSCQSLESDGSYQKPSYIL
Sequence of human Retinoid X Receptor beta (RXRb), RXRB (gene 6257) (P28702 whole entry, looked up): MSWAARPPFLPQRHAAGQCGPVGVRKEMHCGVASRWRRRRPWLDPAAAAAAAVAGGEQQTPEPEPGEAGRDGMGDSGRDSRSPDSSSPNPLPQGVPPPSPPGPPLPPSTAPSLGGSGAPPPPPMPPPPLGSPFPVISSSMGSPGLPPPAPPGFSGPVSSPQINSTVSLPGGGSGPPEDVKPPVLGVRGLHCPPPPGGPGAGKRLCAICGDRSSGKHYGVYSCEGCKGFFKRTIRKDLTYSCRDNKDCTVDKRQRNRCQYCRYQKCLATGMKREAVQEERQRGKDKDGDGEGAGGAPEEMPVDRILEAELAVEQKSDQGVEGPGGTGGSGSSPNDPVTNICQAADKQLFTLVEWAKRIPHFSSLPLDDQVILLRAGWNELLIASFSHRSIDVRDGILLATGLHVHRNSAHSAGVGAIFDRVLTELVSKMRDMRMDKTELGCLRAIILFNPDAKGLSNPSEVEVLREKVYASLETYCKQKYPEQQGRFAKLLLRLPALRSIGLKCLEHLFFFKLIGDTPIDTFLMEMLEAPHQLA
Sequence of human Vitamin D Receptor (VDR), VDR (gene 7421) (P11473 whole entry, looked up, the tested form may be a part): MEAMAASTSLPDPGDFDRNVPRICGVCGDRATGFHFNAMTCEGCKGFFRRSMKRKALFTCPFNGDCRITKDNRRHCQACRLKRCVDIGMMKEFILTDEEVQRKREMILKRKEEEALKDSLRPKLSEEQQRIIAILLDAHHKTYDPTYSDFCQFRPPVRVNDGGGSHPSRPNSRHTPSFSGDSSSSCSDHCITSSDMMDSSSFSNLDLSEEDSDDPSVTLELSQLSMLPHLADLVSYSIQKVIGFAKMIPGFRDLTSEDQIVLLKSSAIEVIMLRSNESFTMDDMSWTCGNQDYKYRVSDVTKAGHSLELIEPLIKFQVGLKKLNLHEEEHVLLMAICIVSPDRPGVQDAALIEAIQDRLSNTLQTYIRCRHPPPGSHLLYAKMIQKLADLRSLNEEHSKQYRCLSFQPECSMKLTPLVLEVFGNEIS
Sequence of Peroxisome proliferator-activated receptor gamma (Homo sapiens) (P37231 whole entry, looked up, the tested form may be a part): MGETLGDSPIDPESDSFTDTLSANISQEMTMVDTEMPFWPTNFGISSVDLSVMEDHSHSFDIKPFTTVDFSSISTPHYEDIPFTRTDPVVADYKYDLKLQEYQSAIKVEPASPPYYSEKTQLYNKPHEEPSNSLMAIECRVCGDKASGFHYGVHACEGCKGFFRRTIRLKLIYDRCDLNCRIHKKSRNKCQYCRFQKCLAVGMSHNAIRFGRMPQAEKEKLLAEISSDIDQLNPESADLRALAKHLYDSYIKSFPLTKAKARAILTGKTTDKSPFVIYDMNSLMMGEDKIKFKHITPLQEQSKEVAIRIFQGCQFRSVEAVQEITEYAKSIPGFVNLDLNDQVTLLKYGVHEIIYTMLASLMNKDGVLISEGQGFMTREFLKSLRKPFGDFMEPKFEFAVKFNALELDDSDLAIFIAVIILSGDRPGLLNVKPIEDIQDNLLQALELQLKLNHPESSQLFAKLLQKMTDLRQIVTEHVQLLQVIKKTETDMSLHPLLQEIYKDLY
Sequence of Nuclear receptor subfamily 1 group I member 2 (Homo sapiens) (O75469 whole entry, looked up, the tested form may be a part): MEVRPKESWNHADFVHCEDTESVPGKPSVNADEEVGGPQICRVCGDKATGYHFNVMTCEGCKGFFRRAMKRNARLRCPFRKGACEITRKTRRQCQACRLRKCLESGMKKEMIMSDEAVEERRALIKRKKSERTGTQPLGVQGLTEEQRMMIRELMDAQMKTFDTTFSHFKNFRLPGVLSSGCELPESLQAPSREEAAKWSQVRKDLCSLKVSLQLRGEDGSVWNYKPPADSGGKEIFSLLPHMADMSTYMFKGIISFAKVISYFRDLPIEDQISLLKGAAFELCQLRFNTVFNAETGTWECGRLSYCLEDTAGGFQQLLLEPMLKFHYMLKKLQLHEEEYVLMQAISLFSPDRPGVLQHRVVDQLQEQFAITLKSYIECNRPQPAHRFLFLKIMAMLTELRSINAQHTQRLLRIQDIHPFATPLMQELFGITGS
Sequence of human RAR-related Orphan Receptor gamma (RORg), RORC (gene 6097) (P51449 whole entry, looked up, the tested form may be a part): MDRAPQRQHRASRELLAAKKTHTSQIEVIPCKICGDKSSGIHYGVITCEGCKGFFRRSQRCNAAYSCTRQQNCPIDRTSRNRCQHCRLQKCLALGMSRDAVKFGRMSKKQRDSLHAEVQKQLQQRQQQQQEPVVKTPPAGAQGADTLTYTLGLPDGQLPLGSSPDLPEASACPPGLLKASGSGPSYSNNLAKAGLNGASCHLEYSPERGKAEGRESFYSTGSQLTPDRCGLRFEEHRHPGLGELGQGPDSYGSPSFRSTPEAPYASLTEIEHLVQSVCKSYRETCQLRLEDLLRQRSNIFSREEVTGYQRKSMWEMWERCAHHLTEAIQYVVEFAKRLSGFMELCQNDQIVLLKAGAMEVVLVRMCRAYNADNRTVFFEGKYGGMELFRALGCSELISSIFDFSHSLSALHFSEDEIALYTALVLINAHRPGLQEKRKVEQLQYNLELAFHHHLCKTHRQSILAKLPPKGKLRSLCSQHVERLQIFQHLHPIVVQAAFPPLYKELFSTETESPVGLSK
Sequence of human Retinoic Acid Receptor gamma (RARg), RARG (gene 5916) (P13631 whole entry, looked up, the tested form may be a part): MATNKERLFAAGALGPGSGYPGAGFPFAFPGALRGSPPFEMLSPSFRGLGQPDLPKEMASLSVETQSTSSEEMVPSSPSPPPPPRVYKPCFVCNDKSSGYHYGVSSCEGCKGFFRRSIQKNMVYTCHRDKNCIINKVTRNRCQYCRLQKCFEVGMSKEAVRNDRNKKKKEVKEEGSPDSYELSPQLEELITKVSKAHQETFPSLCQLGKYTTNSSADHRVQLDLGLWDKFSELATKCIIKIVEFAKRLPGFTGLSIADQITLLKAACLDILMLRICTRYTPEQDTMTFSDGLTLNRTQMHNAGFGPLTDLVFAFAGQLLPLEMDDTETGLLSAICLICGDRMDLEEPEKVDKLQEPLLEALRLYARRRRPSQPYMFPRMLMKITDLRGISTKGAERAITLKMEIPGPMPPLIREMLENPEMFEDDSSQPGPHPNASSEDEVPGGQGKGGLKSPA

Turning to `C[C@]12CCC(=O)C[C@@H]1CC[C@@H]1[C@@H]2CC[C@]2(C)[C@@H](O)CC[C@@H]12`, the AC50 is 18.3 µM (active) in assay [1]; 11.9 µM (active) in [3]; 18 µM (active) in [8]; 26.9 µM (active) in assay [10]; 27.8 µM (active) in [12]; 20.9 µM (active) in assay [15]. Further, the compound was called inactive in assay [2], in assay [3], in assay [4], in assay [5], in assay [6] and in assay [7]. Also, the outcome in assay [9], in [11], in assay [13] and in assay [14] was inactive.
For the compound `COP(=S)(OC)Oc1ccc(S(=O)(=O)N(C)C)cc1`, the result in [1], in [2], in assay [3], in [16], in assay [7] and in [8] was inactive. For the same compound, the result in assay [9], in [10], in assay [11], in [14] and in [15] was inactive. The AC50 in assay [12] was 32.3 µM (active).
With `Oc1c(I)cc(I)cc1I`, the AC50 in [1] is 11.4 µM (active); in [2], 9.7 µM (active); in [3] it was 6.69 µM (active); in assay [7], 7.66 µM (active); in [8], 11.3 µM (active); in assay [9], 8.87 µM (active). Besides, the half-maximal activity concentration (AC50) was 11.9 µM (active) in assay [10]; 20 µM (active) in assay [11]; 9.5 µM (active) in assay [12]; 34.9 µM (active) in assay [13]; 10.3 µM (active) in [15]. Besides, the outcome in [6] and in assay [14] was inactive.
Take `CCOC(=O)/C=C(C)/C=C/C[C@@H](C)CCCC(C)C`: the AC50 in assay [1] was 20 µM (active); in assay [2] it was 1.56 µM (active); in [3], 5.32 µM (active); in [6], 26.9 µM (active); in [8], 26.5 µM (active); in assay [9], 20 µM (active). The AC50 was 31.2 µM (active) in assay [10]; 29.4 µM (active) in [11]; 28.1 µM (active) in assay [12]; 30.8 µM (active) in [13]; 36.4 µM (active) in assay [15]. For the same compound, the outcome in assay [16], in assay [17] and in assay [14] was inactive.
Take `CC(C)(OO)c1ccccc1`: the outcome in [1], in [2], in assay [5], in assay [6], in [8] and in assay [9] was inactive. For the same compound, the result in assay [10], in [11], in [12], in assay [17], in assay [13] and in assay [14] was inactive. For the same compound, the outcome in [15] was inactive.
Take `Nc1ccc(-c2ccc(N)c(Cl)c2)cc1Cl`: the AC50 is 1.84 µM (active) in [1]; 11.9 µM (active) in assay [2]; 13.2 µM (active) in [3]; 11.2 µM (active) in assay [6]; 2.43 µM (active) in assay [12]; 2.21 µM (active) in assay [15]. The result in [5], in assay [16], in assay [8], in assay [9], in [10] and in assay [11] was inactive. Further, in assay [14], the call was inactive.
On to `O=C(Cl)c1ccc(Cl)cc1`, for which the compound was classed as inactive in [18], in [2] and in assay [19].
Take `Nc1ncc([N+](=O)[O-])s1`: the result in [1], in assay [2], in [3], in [5], in assay [19] and in [6] was inactive. For the same compound, the result in [8], in assay [9], in assay [10], in assay [11], in assay [12] and in assay [17] was inactive. In assay [15], the outcome was inactive.
As for `CC(C)c1ccc(CO)cc1`, the outcome in assay [1], in [2], in [3], in assay [5], in assay [6] and in [7] was inactive. Also, the outcome in assay [8], in [9], in assay [10], in assay [11], in assay [12] and in assay [17] was inactive. In addition, the compound was classed as inactive in [14] and in assay [15].
